Screens from PubChem.
An excerpt weighted towards active compounds, which were near 13% of everything screened.
RAM inhibit = inhibitors of the yeast RAM network, primary screen, dse1pr::URA3 reporter, 5-FOA selection; S. cerevisiae dse1pr::URA3 reporter, 5-FOA growth OD615, 2 d; analog-sensitive cbk1-as2 kinase mutant strain; inhibition, % at 50 µM; 1.8% of 190,000 active; AID 868, 2007;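 active means inhibition above a set limit, 3 SD over mean compound inhibition, cut at about 8.4% in these data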;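 further: 0% = DMSO-only wells with no growth and 100% = 10 µM 1-NA-PP1 full growth; inhibition rescues growth on 5-FOA so higher OD means more RAM inhibition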
Lmaj promast = Leishmania major promastigote growth inhibition, primary screen; Leishmania major promastigotes, resazurin fluorescence viability; inhibition, % at 10 µM; 9% of 200,000 active; AID 1063, 2008; in the data active means inhibition above about 50%;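 further: promastigotes grown with compound for 44 hours at 28 °C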
WT yeast gro inh = growth inhibition of WT strain, primary screen, mitochondrial fusion inhibitor project, WT and mutant strains, chemical genetic; mitochondrial fusion phenotypic screen; inhibition, % at 10 µM; 2.1% of 190,000 active; in the data active means inhibition above about 58%; tested in S. cerevisiae
CHOP inhibitor = inhibitors of CHOP promoter induction, primary screen, cell-based, unfolded protein response, luciferase reporter; CHO-K1 CHOP-promoter luciferase, tunicamycin-induced, 15-18 h; inhibition, % at 10 µM; 3.8% of 220,000 active; AID 2732, 2010;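 active means compounds that reduced the stress-induced luciferase reporter signal by more than about 70% of percent inhibition, limit read from the data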;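 further: 0% = tunicamycin plus vehicle and 100% = wells without tunicamycin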
Active calls of the source: *; / = no result shown.

SMILES	RAM inhibit	Lmaj promast	WT yeast gro inh	CHOP inhibitor
CCN(CC)c1ccc(/C=C2/SC(=O)N(C(C)C)C2=O)o1	2.9	99.4*	56.8	-25.5
CCOC(=O)c1sc(-c2ccc(Br)cc2)cc1N	6.8	9.2	6.0	80.8*
Cn1c(=O)cc(OCCCC(=O)N2CCN(c3ccccc3)CC2)c2ccccc21	0.9	0.0	58.2*	-30.7
COC(=O)N/N=C/c1cn(Cc2c(Cl)cccc2Cl)c2ccccc12	0.6	11.9	63.4*	26.1
Cc1ccc(S(=O)(=O)Nc2cccc3ncccc23)cc1	/	/	/	5.4
Cc1ccc(S(=O)(=O)NC2=C(N3CCN(Cc4ccccc4)CC3)C(=O)c3ccccc3C2=O)cc1	1.5	96.9*	15.9	30.7
Oc1c(N=NC(=S)Nc2ccccc2F)c2ccccc2n1Cc1ccccc1Cl	4.6	84.2*	4.5	-7.3
COc1ccc(-n2cccc2C=O)cc1	1.0	-6.2	-14.9	15.8
NC(=O)c1cccc2ccccc12	/	/	/	10.7
CCSc1nnc(C)c(=O)n1COC(=O)c1ccc(S(=O)(=O)N2CCCC2)cc1	0.6	4.7	-12.5	4.4
C=CCN(C(=O)CNC(=O)c1cccs1)C(C(=O)NC(C)(C)C)c1ccccc1 (configuration not stated)	1.7	1.5	-5.6	36.5
CCOc1cc(NC(=O)C2CCCCC2)c(OCC)cc1NC(=O)c1ccco1	3.2	-1.2	5.3	83.9*
CC1=C(C(=O)OCC(C)C)C(c2cc3c(cc2Br)OCO3)NC(=O)N1C (configuration not stated)	2.0	35.5	21.5	40.5
O=C(c1ccc(Cn2cc(Br)cn2)cc1)N1N=C(C(F)F)CC1(O)C(F)F (configuration not stated)	0.5	-1.7	26.5	37.4
COC(=O)c1cc2c(s1)-c1ccccc1CC2	-0.6	-5.8	-0.1	91.3*
O=C(NC(=S)NCCC1=CCCCC1)c1ccc(Br)o1	0.0	-8.0	75.9*	39.9
COc1ccc(CNC(=O)C2CCCN2C)cc1OC (configuration not stated)	/	/	/	-0.5
Cc1nn(CCO)c2nc(-c3cccs3)cc(C(F)(F)F)c12	1.4	9.6	24.9	85.2*
O=C(NCc1cccnc1)C1CCC(CNS(=O)(=O)c2cccc3nsnc23)CC1 (configuration not stated)	/	/	/	-12.1
COC(=O)c1ccc(N2CCN(S(=O)(=O)c3ccc(C)cc3)CC2)c([N+](=O)[O-])c1	2.1	-4.5	15.6	75.4*
CCOC(=O)C(NC(=O)c1ccc(Cl)cc1Cl)(Nc1ccc(C)cc1)C(F)(F)F (configuration not stated)	1.8	15.7	3.4	-6.0
CC(C1CC1)N(Cc1ccccc1)C(=O)NC(=O)c1ccccc1 (configuration not stated)	0.8	32.9	1.4	4.9
C=CCN1C(c2ccccc2)=CS/C1=C(/C#N)c1nnc(N2CCOCC2)n1-c1ccccc1	0.7	73.7*	-13.6	-7.6
CCCCNC(=O)COC(=O)c1ccc(NC(C)=O)cc1	3.0	-1.9	-1.3	1.0
O=C(O)CCCNC(=O)c1ccc(NC(=O)Cc2ccc(Cl)cc2)cc1	1.4	-5.0	-0.3	-1.8
SMILES	RAM inhibit	Lmaj promast	WT yeast gro inh	CHOP inhibitor
COc1ccccc1OCCSc1nnc(C)n1-c1ccccc1	0.8	73.0*	-5.0	11.7
COc1ccc(N(C(C)=O)c2nc(C)cc(C)c2C#N)c(OC)c1	0.8	-5.5	8.6	-16.1
COc1ccc(C(=O)NCCN2CCOCC2)cc1OC	-0.9	2.0	-14.7	29.7
O=C(Cn1c2ccc(F)cc2c2nc3n(c(=O)c21)CCS3)Nc1ccccc1F	3.5	13.0	9.2	10.7
CCOC(=O)N1CCN(CC(O)COc2ccc(C)cc2C(C)(C)C)CC1 (configuration not stated)	0.7	97.6*	27.3	57.8
CCc1ccc(NC(=O)CSc2nnc(SCC(=O)Nc3ccc(CC)cc3)n2N)cc1	3.7	8.5	-11.9	59.2
Cc1cccc(OCC(=O)N2CCCc3ccccc32)c1	-1.5	-6.8	-27.5	13.4
Clc1ccc(-c2nnnn2-c2ccc(Cl)c(Cl)c2)cc1Cl	0.1	14.1	79.4*	83.3*
Cn1cc(C(=O)N/N=C/c2c(O)ccc3ccccc23)ccc1=O	-0.9	99.3*	1.8	56.6
COc1ccccc1-n1nnnc1SCc1cc2c(cc1Br)OCO2	9.5*	27.0	14.0	7.1
O=C(Nc1cccc(Cl)c1)Nc1cccc(C(=O)O)c1	/	/	/	21.1
O=C(NCc1ccccc1)c1ccccc1C(=O)c1ncc[nH]1	-0.3	-3.5	-10.3	-2.7
Nc1nc(NC(=O)c2ccccc2)nn1-c1ccccc1	0.1	-2.9	-9.9	-12.0
Cc1cc(C)c(NC(=S)NC(CO)(CO)CO)c(C)c1	/	/	/	2.1
COc1ccccc1CN(Cc1cc2c(C)ccc(C)c2[nH]c1=O)Cc1nnnn1Cc1ccco1	2.8	99.8*	8.9	54.9
NS(=O)(=O)c1ccc(CNC(=O)/C=C/c2c(F)cccc2Cl)cc1	2.4	-6.8	-11.5	-2.6
Cc1cc(Cl)ccc1OCC(=O)NCCCN1CCOCC1	1.2	92.5*	5.6	4.7
Oc1ccc(N=Cc2cc(Br)c(N3CCOCC3)o2)cc1	0.9	66.9*	-6.9	16.5
COc1cc(/C=C2\CC/C(=C\c3cc(OC)c(OC)c(OC)c3)C2=O)cc(OC)c1OC	6.6	96.0*	-24.3	14.8
COC(=O)c1c(NC(=O)COC(=O)c2ccc(C)s2)sc2c1CCCCC2	1.1	-4.3	3.4	71.8*
Cc1ccccc1NC(=S)NC(C)CCc1ccccc1 (configuration not stated)	0.9	61.6*	67.8*	-14.8
Cc1nnc2sc(SCc3ccccc3)nn2c1=O	2.7	-5.0	-26.9	12.9
CCOC(=O)/C(=C/C=C1\Sc2cc(OCC)c(OCC)cc2N1CC)C(C)=O	-0.4	67.7*	8.1	-1.1
Cc1ccc(/C=C2/NC(=O)N(Cc3ccc(Br)cc3)C2=O)o1	-0.1	-10.5	-8.2	104.7*
O=C(CN(Cc1ccc(Cl)c(Cl)c1)S(=O)(=O)c1ccccc1)N/N=C\c1ccc2c(c1)OCO2	3.6	88.0*	53.0	19.3
CCN(CC)CCOC(=O)C1(c2ccccc2)CCCC1	-0.2	33.2	5.2	63.7
CCOC(=O)Cc1csc(N/C(=N/S(=O)(=O)c2cc(Br)ccc2OCC)c2ccccc2)n1	7.0	-8.2	-11.2	10.7
Cc1cccc(NC(=O)c2ccc(N3CCCCC3)c([N+](=O)[O-])c2)n1	-0.8	11.9	78.1*	-2.6
CC(C)(C)C1CCC(=NNc2nc3ccccc3[nH]2)CC1 (configuration not stated)	1.5	85.5*	11.4	-2.5
COc1ccc(S(=O)(=O)Nc2ccc(O)c(Sc3ncn[nH]3)c2)cc1	1.5	-1.8	15.8	0.4
